Bioassay records deposited in PubChem BioAssay by The Scripps Research Institute Molecular Screening Center.
Most compounds without a hit are left out; they make up all but 0.83% or so of the library.
S1P4 antag: blocks the human S1P4 receptor; S1P4-expressing cells, antagonist mode, reporter read-out; 220,000 compounds, 0.26% hits; O95977; inhibition, % at 4.98 µM; in the data active = inhibition above about 29%
Hsp70 act: Hsp70 transcriptional activation, primary screen; HeLa Hsp70 promoter luciferase reporter, luminescence; scaled: vehicle 0, proteasome-inhibitor control 100%; activation, % at 10 µM; 200,000 compounds, 0.04% hits;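 active = activation above the mean across all tested compounds plus 3 SD, cutoff set per campaign, cut at about 5.5% in these data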
S1P4 agonist: agonists of human S1P4 receptor | O95977 | AID 1509 | S1P4-expressing cell line, agonist reporter assay | activation, % at 4.98 µM | 220,000 compounds, 0.35% hits; in the data active = activation above about 11%
S1P3 antag: antagonists of human S1P3 receptor. Q99500. CHO S1P3 NFAT-BLA reporter, FRET fluorescence, antagonist mode. inhibition, % at 4.98 µM. 170,000 compounds, 0.27% hits. AID 485;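 active = inhibition above the plate cutoff, the mean inhibition of test wells on that plate plus 3 SD, cut at about 28% in these data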;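 note: cells challenged with S1P at its EC80 of 0.8 µM; blue over green emission ratio from cleaved BLA substrate after 4 h stimulation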
Target sequence (Q99500 whole entry, looked up): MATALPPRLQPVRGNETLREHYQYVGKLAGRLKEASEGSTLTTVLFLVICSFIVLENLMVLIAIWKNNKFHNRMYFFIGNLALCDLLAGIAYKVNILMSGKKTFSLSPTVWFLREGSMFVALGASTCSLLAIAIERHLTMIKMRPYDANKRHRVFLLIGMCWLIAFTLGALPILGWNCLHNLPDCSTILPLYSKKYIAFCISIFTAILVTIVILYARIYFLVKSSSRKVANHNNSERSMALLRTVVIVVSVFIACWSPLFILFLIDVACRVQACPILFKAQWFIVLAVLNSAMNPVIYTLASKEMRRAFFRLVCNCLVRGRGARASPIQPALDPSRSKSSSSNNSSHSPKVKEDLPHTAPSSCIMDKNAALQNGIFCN
Pf gamet viab: kills late stage P. falciparum gametocytes; 150,000 compounds, 0.065% hits; AID 743093; inhibition, % at 10.9 µM; P. falciparum stage V gametocytes, ATP luminescence, 24 h;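 active = inhibition above the mean plus 3 SD of compounds within the control limits, set per campaign, cut at about 38% in these data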
Each line names hits and unclear results; the compound was inactive in the other large screens.

COc1ccccc1NC(=O)c1ccccc1NC(=O)c1cc(Cl)ccc1NC(=O)c1ccco1	Pf gamet viab 39 (no result: S1P3 antag)
Cc1cc(NC(=O)CCC(=O)N(CC(=O)NC2CCCC2)Cc2ccc(F)cc2)no1	S1P3 antag 63 (no result: Pf gamet viab)
O=C(CSc1nnc(-c2ccncc2)o1)NC1CCCCC1	none
Cc1ccccc1NC(=O)CSc1nc2c(c(-c3ccco3)c1C#N)CCCC2	S1P3 antag 79 (no result: Pf gamet viab)
CCN(CC)S(=O)(=O)c1ccc(Cl)c(NC(=O)COC(=O)c2cccn2C)c1	Pf gamet viab 42
CC(Oc1ccccc1)C(=O)OCC(=O)NC(=O)NCc1ccco1 (configuration not stated)	none (no result: S1P3 antag, Pf gamet viab)
CCOC(=O)C1=C(N)Oc2cc(O)ccc2C1c1cccc([N+](=O)[O-])c1 (configuration not stated)	none
Cc1cc(NC(=O)CC#N)n(-c2ccccc2)n1	none
COC(=O)C1CCN(C(=O)COc2cc3sc(C)nc3c3sccc23)CC1	S1P3 antag 55 (no result: Pf gamet viab)
COCCCn1c(=O)/c(=C\c2ccccc2OC(F)F)s/c1=C(/C#N)C(=O)NCCOC	none (no result: Hsp70 act)
CN(C)CCNC(=O)Cc1ncc(C(F)(F)F)cc1Cl	none
COc1cc(C2c3c(oc4ccc(C)cc4c3=O)C(=O)N2c2cc(C)ccn2)cc(OC)c1OC (configuration not stated)	S1P3 antag 99 (no result: S1P4 antag, Hsp70 act, S1P4 agonist, Pf gamet viab)
N#Cc1c(N)n(-c2ccc(O)cc2)c2nc3ccccc3nc12	Pf gamet viab 38
COCCN=c1scc(-c2cccs2)n1/N=C/c1ccc(O)c(O)c1O	S1P4 agonist 13
COc1ccc(/C=N/N2C(=O)c3ccccc3C2=O)cc1	Pf gamet viab 57
COc1ccc(-n2nnnc2S(=O)(=O)CC(=O)N2CCCCC2)cc1	S1P4 antag 54 (no result: Pf gamet viab)
O=C(NCCCN1CCC(Cc2ccccc2)CC1)C1CCC(=O)N1C1CCCC1 (configuration not stated)	none (no result: Pf gamet viab)
COc1cc(C(N)=O)cc(Cl)c1OCc1ccccc1	none
CC1CCc2c(sc3nc(SCC(=O)NCc4ccco4)nc(N)c23)C1 (configuration not stated)	S1P3 antag 92
CN(C)C(=O)c1c([N+](=O)[O-])c(C(C)(C)C)nn1C	none
Cc1ccc(S(=O)(=O)N2CCN(Cc3ccccc3)CC2)c(C)c1N(C)S(=O)(=O)c1ccccc1	Pf gamet viab 42
CCCn1c(=S)[nH]c2cc(C(=O)N3CCc4ccccc4C3)ccc2c1=O	Pf gamet viab 47
CCOC(=O)c1cc2sc(C)cc2n1C(C)C(=O)OCC (configuration not stated)	S1P3 antag 76 (no result: Pf gamet viab)
COc1ccc(C(=O)/C=C2\Sc3ccccc3N2C)cc1	none
CCOc1ccccc1Nc1ncnc2c1cnn2-c1ccccc1	S1P3 antag 113 (no result: S1P4 antag, Hsp70 act, S1P4 agonist, Pf gamet viab)
CCOC(=O)c1cc2c(ccc3ccccc32)oc1=O	Pf gamet viab 48
C=CCOC(=O)/C=C/C(=O)NC(N)=O	none (no result: Hsp70 act, Pf gamet viab)
O=C(N/N=C/c1cn(Cc2ccccc2)c2ccccc12)c1ccncc1	none
CCOC(=O)C(C)Oc1ccc(NC(=O)C(Cl)Cl)cc1 (configuration not stated)	none (no result: Hsp70 act)
CCOc1ccc2nc(NC(=O)Nc3cccs3)sc2c1	S1P3 antag 58 (no result: Pf gamet viab)
N#CCc1ccc(OC(=O)c2ccncc2)cc1	none (no result: S1P4 antag, Hsp70 act, S1P4 agonist, S1P3 antag)
COc1ccc2nc(NC(=O)c3cccc(-c4cc5ccccc5oc4=O)c3)sc2c1	Pf gamet viab 49
CN(CC(=O)NCCc1ccc(Cl)cc1)S(=O)(=O)c1ccc2c(c1)c(=O)n(C)c(=O)n2C	none (no result: S1P3 antag, Pf gamet viab)
N#Cc1ccc(OCC(=O)N[C@@H](Cc2ccccc2)c2nc3ccccc3[nH]2)cc1	none (no result: S1P4 antag, Hsp70 act, S1P4 agonist, S1P3 antag)
Cc1nc2ccccc2c(=O)n1NC(=O)c1c(O)c2ccccc2n(C)c1=O	S1P3 antag 73 (no result: S1P4 antag, Hsp70 act, S1P4 agonist, Pf gamet viab)
CC1CN(S(=O)(=O)c2ccc(C(=O)Nc3nnc(-c4ccc5c(c4)CCCC5)o3)cc2)CC(C)O1 (configuration not stated)	S1P3 antag 84 (no result: Pf gamet viab)
COc1ccc(Nc2ncnc3c2cnn3-c2ccccc2)cc1OC	none (no result: Pf gamet viab)
CCc1nc(N)c(C#N)c(-c2ccncc2)c1C	none
CC1C(c2ccccc2)N(C)C(c2ccccc2)C(C)C1(O)C#Cc1ccccc1 (configuration not stated)	S1P4 agonist 40
Cc1ccc(NC(=O)c2[nH]cnc2C(=O)NN)cc1	Pf gamet viab 40
CN(C(=O)Cn1cccc1C1=NC(c2ccccc2)CO1)c1ccccc1 (configuration not stated)	none
CCOC(=O)C1CCCN(C(=O)/C=C/c2ccccc2[N+](=O)[O-])C1 (configuration not stated)	none
Cc1nnc(NC(=O)c2ccc(S(=O)(=O)N3CCc4ccccc4C3)cc2)o1	Pf gamet viab 49
Cc1ccc(NC(=S)Nc2ccc(-c3nnc4n3CCCCC4)cc2)cc1C	none (no result: S1P4 antag, Hsp70 act, S1P4 agonist, S1P3 antag)
Cc1ccc(-c2csc3nc[nH]c(=S)c23)cc1	Pf gamet viab 51
Clc1ccc(-n2cnnn2)cc1	none
CCOc1ccc(S(=O)(=O)N2CCN(S(=O)(=O)c3ccc(OCC)cc3)C(C)C2)cc1 (configuration not stated)	S1P3 antag 71
CS(=O)(=O)N1N=C(c2ccco2)CC1c1ccccc1Cl (configuration not stated)	none (no result: Hsp70 act)
COC(=O)c1ccc(C(C(=O)NCc2ccccc2)N(Cc2ccco2)C(=O)c2cnccn2)cc1 (configuration not stated)	S1P4 agonist 19 (no result: Pf gamet viab)
CCC(C)Sc1nc2c(c(=O)[nH]c(=O)n2C)n1CC(O)COc1ccccc1C (configuration not stated)	Pf gamet viab 39 (no result: S1P3 antag)
Cc1ccc(CN2CCN(Cc3cn[nH]c3-c3ccccc3)CC2CCO)o1 (configuration not stated)	none
Cn1c2ccc(F)cc2c2ncn(CC3CCCO3)c(=O)c21 (configuration not stated)	none (no result: Hsp70 act)
O=C(O)C1CCC(=O)N1Cc1ccccc1Cl (configuration not stated)	S1P4 agonist 15
O=C(CSc1nnc(-c2ccc(F)cc2)o1)NC1CCCCC1	Pf gamet viab 43
CCn1c(C)c(CS(=O)(=O)c2ccccc2)[nH]c1=O	none
Cc1ccc(C)n1-n1c(C)nc2sc(-c3ccccc3)cc2c1=O	S1P3 antag 55 (no result: Pf gamet viab)
O=C(N/N=C/c1cn(Cc2ccccc2)c2ccccc12)c1cccnc1	S1P3 antag 28
CN(CC(=O)NCCC1=CCCCC1)S(=O)(=O)c1ccc2c(c1)c(=O)n(C)c(=O)n2C	S1P3 antag 74 (no result: Pf gamet viab)
CSc1sc(C(=O)Nc2ccc(F)cc2F)c2c1C=CCC2	none (no result: Hsp70 act)
O=C(CSc1ccccc1)NCc1cccnc1	none (no result: S1P3 antag)
O=C(NCCCN1CCC(Cc2ccccc2)CC1)C1CC(=O)N(C2CCCC2)C1 (configuration not stated)	S1P3 antag 104 (no result: Pf gamet viab)
Cn1c(=O)c2c(nc(SCC(=O)NCC3CCCO3)n2Cc2ccc(F)cc2)n(C)c1=O (configuration not stated)	none
